Shown are actives, neighbours in structure and some others; about 32% of the full set was active somewhere.
PostGolgi yeast: phenotypic screen on post-Golgi transport, primary screen; post-Golgi transport phenotypic cell assay; inhibition, % at 10 µM; hit rate 0.9% among 98,000; AID 739, 2007;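 also: yeast cells grown in 1536-well plates; yeast grown about 18 h at 30C before absorbance read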
CYP2C9 act: human CYP2C9 activators, primary screen, biochemical, luminescence; Cytochrome P450 2C9 (Homo sapiens), P11712; recombinant CYP2C9, luciferin-H conversion; hits give high values; factor 1 = untreated enzyme, 0 = blocked; activation factor at 5 µM; hit rate 1.4% among 96,000; AID 1024, 2008;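 active = activation factor of 2 or more for CYP2C9 at a 5 µM dose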;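 also: 0 = sulfaphenazole-blocked wells and 1 = vehicle-only wells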
CYP2C9 inhib: blockers of cytochrome P450 2C9 activity – biochemical, luminescence, ADME assay, primary screen; P11712; CYP2C9 Supersomes, luciferin-H conversion; inhibition, % at 5 µM; hit rate 20% among 96,000; AID 777, 2007;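 active = blocking of liver enzyme CYP2C9 beyond about 50% at 5 µM, limit read from the data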
CYP2C19 act: human CYP2C19 activators, primary screen, biochemical, luminescence. Cytochrome P450 2C19 (Homo sapiens), P33261. activation factor at 5 µM. 96,000 tested, under 10 active. recombinant CYP2C19, luciferin-H EGE luminescence; hits give high values; 0 = fully inhibited enzyme, 1 = untreated enzyme;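 active = activation factor of at least 2 at 5 µM in the primary screen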;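 also: 0 = wells with 2.5 mM tranylcypromine and 1 = vehicle-only wells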
Target sequence (P33261 whole entry, looked up): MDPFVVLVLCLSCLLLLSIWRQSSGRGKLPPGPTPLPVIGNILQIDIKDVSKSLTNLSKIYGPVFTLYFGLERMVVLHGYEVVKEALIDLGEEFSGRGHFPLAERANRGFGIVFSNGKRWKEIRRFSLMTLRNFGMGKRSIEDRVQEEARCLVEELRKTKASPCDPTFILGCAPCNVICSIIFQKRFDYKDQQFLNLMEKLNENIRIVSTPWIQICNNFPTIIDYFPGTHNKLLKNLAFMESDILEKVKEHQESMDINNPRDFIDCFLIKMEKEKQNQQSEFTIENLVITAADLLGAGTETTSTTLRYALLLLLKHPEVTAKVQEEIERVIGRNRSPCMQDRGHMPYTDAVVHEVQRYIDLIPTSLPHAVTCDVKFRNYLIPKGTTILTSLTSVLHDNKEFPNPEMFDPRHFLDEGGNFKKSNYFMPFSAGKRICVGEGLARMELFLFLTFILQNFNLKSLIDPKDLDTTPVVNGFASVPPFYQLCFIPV
PostGolgi ctrl: growth inhibition of yeast control strain, primary screen, counter-screen for post-Golgi transport modulator project | efflux-deficient yeast background strain, growth absorbance A615, 16 h | hit rate 5% among 98,000 | inhibition, % at 10 µM | AID 738, 2007
CYP2C19 inhib: blockers of cytochrome P450 2C19 activity – biochemical, luminescence, ADME assay, primary screen; P33261; hit rate 21% among 96,000; CYP2C19 Supersomes, luciferin-H EGE luminescence, 30 min; inhibition, % at 5 µM;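 active = CYP2C19 inhibition above a set limit at 5 µM in the primary screen, cut at about 50% in these data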;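 also: plate controls were negative control wells for no effect and 2.5 mM tranylcypromine positive control for full effect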
* = called active by the depositor; nt = no result given. Rule as the data show it, unless noted: active = inhibition above about 30%; inactive = the rest.

SMILES | PostGolgi yeast | CYP2C9 act | CYP2C9 inhib | CYP2C19 act | PostGolgi ctrl | CYP2C19 inhib
Cn1c(=O)n(C)c2cc(/C=N/n3cnnc3)ccc21 | 12.8 | 0.9 | 12.5 | 0.8 | 13.8 | 16.7
Cc1ccc2c(CC(=O)OC3CCOC3=O)coc2c1 (configuration not stated) | 16.9 | 0.8 | 17.6 | 0.6 | -3.1 | 37.2
CCOc1ccccc1NS(=O)(=O)c1ccc(OC)c(OC)c1 | 7.3 | nt | nt | nt | 6.1 | nt
Cn1c(CCNC(=O)c2ccco2)nc2cc(NS(=O)(=O)c3ccccc3)ccc21 | -6.2 | 0.4 | 56.4* | 0.7 | 0.1 | 31.3
COc1ccc(N2CCN(C(c3cccs3)C(C)NS(=O)(=O)c3ccccc3)CC2)cc1 (configuration not stated) | 3.3 | 0.8 | 22.1 | 0.7 | 39.0* | 28.4
O=C(N/N=C/c1ccc(Br)o1)/C(=C/c1ccc([N+](=O)[O-])cc1)NC(=O)c1ccccc1 | 4.6 | 0.8 | 24.2 | 0.5 | 11.2 | 52.3*
Cc1onc(-c2ccccc2)c1C(=O)Nc1ccccc1N1CCOCC1 | 4.5 | 0.2 | 81.2* | 0 | 14.9 | 98.7*
CC1(C)C(=O)Nc2ccccc2N1C(=O)COC(=O)c1ccc(Cl)c(S(=O)(=O)NCc2ccccc2)c1 | -1.4 | 0.1 | 93.2* | 0.8 | -1.2 | 16.7
COc1cc(C2C3C(=O)N(Cc4ccccc4)C(=O)C3ON2c2ccccc2)cc(OC)c1O (configuration not stated) | 1.0 | 0.4 | 56.5* | 0.8 | -0.1 | 19.1
Clc1cccc(-c2nnc(-c3ccccc3)o2)c1 | 0.8 | 1 | 4.1 | 0.8 | -7.5 | 21.5
Cn1c(=O)n(C)c2cc(NS(=O)(=O)c3ccc4c(c3)CCCC4)ccc21 | 8.3 | 0.8 | 21.0 | 0 | 17.2 | 95.3*
COc1ccc(-n2c(=O)c3ccccc3n(CC(=O)Nc3cc(C)on3)c2=O)cc1OC | 14.2 | 0.7 | 25.7 | 0.9 | -12.5 | 8.3
O=c1c2ccccc2nc(SCc2cccc(F)c2)n1Cc1ccco1 | 3.6 | 0.3 | 69.4* | 1 | 30.7* | 2.2
CCCN(c1ccc(C(C)C)cc1)S(=O)(=O)c1c(C)noc1C | 22.7 | 0.2 | 81.5* | 0.6 | -6.8 | 38.4
CN1CCN(C(=O)Cn2c(=O)oc3cc(S(=O)(=O)NCc4ccccc4)ccc32)CC1 | 1.6 | 0.5 | 50.2* | 0.9 | 7.7 | 12.6
CCOC(=O)N1CCN(C(=O)CN(c2ccc(OCc3ccccc3)cc2)S(C)(=O)=O)CC1 | -0.6 | 0.8 | 15.8 | 1 | -5.3 | -0.7
COc1ccc(S(=O)(=O)Cc2ccc(C(=O)NCc3ccccn3)o2)cc1 | -3.2 | 0.7 | 32.6 | 1 | 11.8 | 3.2
O=C(CSc1ncn[nH]1)Nc1ccccc1C(=O)O | 3.9 | 1 | 0.7 | 1 | 3.6 | -4.8
COc1ccccc1OCC(=O)NCCNC(=O)COc1ccccc1OC | -1.9 | 1.1 | -14.7 | 0.9 | -0.3 | 7.5
COc1cc(-c2nn3c(-c4ccco4)nnc3s2)cc(OC)c1OC | nt | 0.7 | 27.8 | 1 | nt | 0.6
O=C(NS(=O)(=O)c1ccccc1)c1ccccc1F | -13.5 | 0.9 | 14.1 | 1.1 | -18.4 | -7.9
CSc1nnc(-c2ccccc2)n1C | 7.7 | nt | nt | nt | 31.3* | nt
O=C(O)c1ccccc1N/N=C\c1ccnc2ccccc12 | -9.7 | 1 | 3.5 | 1.1 | 30.9* | -9.7
Fc1ccc(Cn2nnc(-c3ccc(CN4CCOCC4)cc3)n2)cc1 | 89.3* | 1 | 2.8 | 0.9 | 30.5* | 9.5
CCc1ccc(C2CC(c3ccccc3C)n3nc(N)nc3N2)cc1 (configuration not stated) | 0.2 | 1.1 | -11.2 | 0.9 | 2.7 | 8.1
SMILES | PostGolgi yeast | CYP2C9 act | CYP2C9 inhib | CYP2C19 act | PostGolgi ctrl | CYP2C19 inhib
c1ccc(Cn2nnc3c(NCC4CCCO4)ncnc32)cc1 (configuration not stated) | 0.5 | 2.4* | -138.5 | 0.7 | 21.1 | 32.6
COc1ccc(-c2cc(O)cc(O)c2)cc1 | 1.9 | 0.4 | 59.7* | 0.4 | 22.4 | 58.8*
Cc1nn(CCOc2ccccc2)c(=O)n1-c1ccccc1 | 8.9 | 1.2 | -24.9 | 0.7 | -11.6 | 32.5
CC(C)(C)c1nnc2sc(SCC(=O)c3ccccc3)nn2c1=O | -6.9 | 0.1 | 88.4* | 0.6 | 5.1 | 36.5
COc1ccccc1N1CCN(C(CNS(=O)(=O)c2ccc(C)cc2)c2cccnc2)CC1 (configuration not stated) | -2.7 | 0.8 | 18.2 | 0.4 | 4.4 | 57.9*
O=C(c1ccncc1)c1ccc(N2CCN(C3CC(=O)N(Cc4ccccc4)C3=O)CC2)cc1 (configuration not stated) | 1.7 | 0.4 | 60.5* | 0.1 | 6.8 | 85.9*
COC(=O)/C(C#N)=C1/SC=C(C)N1c1ccccc1 | -4.4 | 1.2 | -16.2 | 1 | 14.2 | 1.9
Cc1cc(C(=O)CN2C(=O)NC3(CCCc4ccccc43)C2=O)c(C)n1C (configuration not stated) | -9.2 | 0.3 | 72.5* | 0.7 | -2.6 | 31.6
CCOC(=O)c1ccc(N2C(=O)C3CC=C(C)CC3C2=O)cc1 (configuration not stated) | 8.2 | 1 | 3.3 | 1 | 2.4 | 3.1
COc1ccccc1C1NC(c2ccccc2OC)C(C)C(=O)C1C (configuration not stated) | 2.2 | 0.3 | 66.8* | 0 | -6.0 | 100.0*
CCc1ccc(N(C(=O)c2csnn2)C(C(=O)NC(C)(C)C)c2ccncc2)cc1 (configuration not stated) | 35.0* | 0.9 | 8.7 | 0.5 | -1.7 | 46.0
Cc1cc(C)nc(NC(=O)c2c(-c3c(Cl)cccc3Cl)noc2C)n1 | 5.3 | 0.8 | 15.1 | 1 | 28.7 | 0.2
CN1CCN(S(=O)(=O)c2cccc(C(=O)Nc3nc(-c4ccccc4)cs3)c2)CC1 | 0.2 | 0.6 | 35.6 | 0.8 | 13.4 | 21.2
C=CC(=O)Nc1ccc(Br)cc1 | 4.2 | 1 | 0.5 | 1.1 | 16.5 | -7.2
CCc1nnc(NC(=O)CSc2nccn2-c2cccc(C)c2C)s1 | -0.5 | 0.5 | 52.7* | 0.7 | 27.6 | 27.4
C=CCn1c(SCn2nnc3ccccc3c2=O)nnc1-c1ccc(F)cc1 | 4.8 | 0.8 | 23.5 | 0 | 5.3 | 99.1*
CC1(C)CC(=O)C(C=NCC2CCCO2)=C(O)C1 (configuration not stated) | -5.3 | 1 | 4.5 | 0.9 | 5.4 | 6.2
CCNC(=O)n1nccc1C(C)Oc1ccc(Cl)cc1 (configuration not stated) | 3.4 | 0.3 | 71.3* | 0.1 | 6.6 | 87.6*
CN(C)c1ccc(C(=O)OCC(=O)Nc2ccc(S(N)(=O)=O)cc2)cc1 | -3.7 | 0.9 | 9.2 | 1 | 4.7 | 1.2
CCCCN(C)C(=O)c1sc2ncn(CC)c(=O)c2c1C | -1.1 | 1 | -4.4 | 1.2 | 17.2 | -19.6
CCN(C(=O)c1cn(CC)c(=O)c2cc(OC)c(OC)cc12)c1ccccc1C | 0.0 | 0.9 | 11.9 | 0.9 | 16.4 | 10.1
Cc1ccc(-c2csc(N/N=C/c3ccco3)n2)cc1 | -14.3 | 1.1 | -8.7 | 1.1 | 33.8* | -6.5
